This is an account of results in ChEMBL document CHEMBL3988442, “University of Dundee, Small-Polar-MMV Screening Library” (2021).

Test [1] addresses T1, Aspartate--tRNA(Asp/Asn) ligase (Mycobacterium tuberculosis (strain ATCC 25618 / H37Rv)) (UniProt P9WFW3).
T1 sequence (whole entry): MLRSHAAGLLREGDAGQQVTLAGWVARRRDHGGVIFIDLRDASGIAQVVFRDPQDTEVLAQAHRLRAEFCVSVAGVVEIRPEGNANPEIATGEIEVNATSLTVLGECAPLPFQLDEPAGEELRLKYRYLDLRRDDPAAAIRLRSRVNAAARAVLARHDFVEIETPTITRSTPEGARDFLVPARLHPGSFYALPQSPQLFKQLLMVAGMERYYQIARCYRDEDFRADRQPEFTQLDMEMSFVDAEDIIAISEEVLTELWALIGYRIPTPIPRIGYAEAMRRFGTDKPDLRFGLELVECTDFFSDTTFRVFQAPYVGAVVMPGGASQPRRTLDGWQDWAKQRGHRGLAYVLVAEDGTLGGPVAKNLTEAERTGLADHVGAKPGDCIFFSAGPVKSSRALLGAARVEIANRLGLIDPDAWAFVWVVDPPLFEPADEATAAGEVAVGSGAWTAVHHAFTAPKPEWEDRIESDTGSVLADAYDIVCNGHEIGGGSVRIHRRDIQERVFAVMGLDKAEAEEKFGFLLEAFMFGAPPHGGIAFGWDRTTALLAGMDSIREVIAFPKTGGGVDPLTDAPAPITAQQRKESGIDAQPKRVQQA
Description: Assay for Asp RNA synthetase-1 from Mycobacterium tuberculosis. The format is functional. Details: scale not given: direction of the effect not stated beside the values. The note with it: 30 µM.

Test [2] addresses Shiga toxin 2 (Escherichia coli O157:H7) (UniProt P09385+P09386). Description: E. coli 0.157:H7 Shiga Toxin SOP - stx2 screening assay. It is filed as functional. Also noted: scale not given: direction of the effect not stated beside the values. The note with it: 30 µM.

For the compound `O=C1NCCCCC1Sc1nnc(C2CC2)n1C1CC1` (centres undefined), the Percent Effect in test [1] was -6.09%; in test [2], 3.62%.

On to `c1cnnc(N2CCCC2CNCc2ccsc2)c1` (centres undefined), for which the Percent Effect in test [1] was -3.81%; in test [2] it was -8.21%.

For the compound `Cc1nc(-c2ccco2)ccc1C(=O)N1CCCC1Cn1cccn1` (centres undefined), the figures for the Percent Effect in test [1] and in test [2] were 0.0146% and 15.5%, respectively.

As for `CCC(CC)c1cc(C(=O)N2CCCC(n3cncn3)C2)on1` (centres undefined), the Percent Effect in test [1] is -5.51%; in test [2], -2.33%.

Turning to `CCCNCc1cn(C)nc1-c1cccnc1`, the Percent Effect in test [1] was -0.663%; in test [2], -14.7%.

As to `O=C(c1cccc(CNS(=O)(=O)c2ccccc2F)c1)N1CCCC1`, the Percent Effect in test [1] came out at 5.13%; in test [2], 22.1%.

On to `CCOCC1CN(Cc2ccoc2)Cc2ncn(CC3CC3)c21` (centres undefined), for which the Percent Effect is 0.605% in test [1] and -8.58% in test [2].

As for `CCc1noc(CN(C)Cc2ccc(N3CCCCC3)cc2)n1`, the Percent Effect is -2.17% in test [1] and -19.3% in test [2].

Consider `CCOC(=O)CNC(=O)N1CCN(c2ncccn2)CC1`, for which the Percent Effect was 4.73% in test [1] and -21.7% in test [2].

On to `Cc1ccc2oc(C(=O)N3CCCC(n4nc(C)cc4C)C3)cc2n1` (centres undefined), for which the Percent Effect in test [1] is -3.54%; in test [2], 1.89%.

In the case of `O=C(CSC1CCc2ccccc2NC1=O)NCCc1ccco1` (centres undefined), the Percent Effect in test [1] was -3.17%; in test [2], -9.27%.

In the case of `COc1cc(NC(=O)c2cc(C)sc2C)c(C(=O)N(C)C)cc1OC`, the Percent Effect in test [1] was 7.46%; in test [2], -44.2%.

Take `COc1ccc(C(=O)N2C[C@@H](C(=O)O)[C@H](c3ccccc3C)C2)c(O)c1`: the Percent Effect in test [1] was 8.11%; in test [2], 0.95%.

Turning to `CN(CCCNC(=O)N1CCCC1c1ccsc1)c1ccccn1` (centres undefined), the results for the Percent Effect in test [1] and in test [2] were -3.28% and -79.8%, respectively.

As to `NS(=O)(=O)CCNC(=O)c1ccc(-c2ccc(F)cc2)cc1F`, the values for the Percent Effect in test [1] and in test [2] were 16.3% and -53.6%, respectively.

Turning to `Cc1c[nH]c(CN(C)c2nc(C3CCCC3)nc3c2cnn3C)n1`, the Percent Effect in test [1] was 0.0557%; in test [2], -4.38%.

Regarding `CCn1ncc2c1CCCC2NCC1=Cc2ccccc2OC1` (centres undefined), the Percent Effect in test [1] was 4.82%; in test [2], -23.2%.

In the case of `CCc1nc(CN(C)C2CCN(CCc3ccccn3)C2)no1` (centres undefined), the Percent Effect in test [1] is 8.1%; in test [2], -35.9%.

Regarding `Cc1nc(C)n(CC2CN(CC(=O)Nc3nccs3)CCO2)n1` (centres undefined), the Percent Effect was -3.2% in test [1] and 0.609% in test [2].

In the case of `Cc1cc(C)cc(OCC(=O)NC2CCN(S(C)(=O)=O)CC2)c1`, the Percent Effect was 0.903% in test [1] and -16.4% in test [2].

As to `Cc1ncc2c(n1)CN(CC(=O)Nc1nncs1)CC2`, the Percent Effect was -3.23% in test [1] and -20.4% in test [2].

As to `CCc1cc(N[C@H]2CC[C@H](O)CC2)n2nc(C)c(C)c2n1`, the results for the Percent Effect in test [1] and in test [2] were 1.45% and -12.4%, respectively.

With `COCCCNC(=O)CN(C)C(=O)c1cc(C)sc1C`, the Percent Effect in test [1] was -2.19%; in test [2], 10.4%.

With `Cc1cnc(C(=O)N2CCCCC2c2[nH]ncc2S(C)(=O)=O)cn1` (centres undefined), the figures for the Percent Effect in test [1] and in test [2] were 2.63% and -5.44%, respectively.

Consider `O=C(COc1ccc(C(F)(F)F)cc1)NS(=O)(=O)c1cccnc1`, for which the results for the Percent Effect in test [1] and in test [2] were 6.95% and 15%, respectively.

For `CCN1CC(C(=O)NCc2ccnc(-n3ccnc3C)c2)CC1=O` (centres undefined), the results for the Percent Effect in test [1] and in test [2] were -3.16% and -11.9%, respectively.

Take `O=C(NC1CCC1)[C@@H]1CCO[C@@H]2CCN(CCc3ccccc3)C[C@H]21`: the Percent Effect is -2.94% in test [1] and -26.8% in test [2].

Take `Cc1nn(C)c(C)c1CC(=O)N1CCC(Nc2cccnn2)CC1`: the Percent Effect in test [1] was -1.68%; in test [2], -23.4%.

`CCCS(=O)(=O)NCC1CCOc2ccccc2C1` (centres undefined): the Percent Effect in test [1] was 0.416%; in test [2], -40%.

For the compound `CC(Nc1cccc(CN2CCOC2=O)c1)C(=O)Nc1ccccc1F` (centres undefined), the Percent Effect in test [1] was 1.17%; in test [2], -24.4%.

As to `Cc1ccccc1C(=O)N1CCOC2(CNCCOC2)C1` (centres undefined), the Percent Effect in test [1] is -0.279%; in test [2] it was -0.428%.

With `CCCOCC(=O)NC1CCc2nc(C)cn2C1` (centres undefined), the Percent Effect in test [1] came to 1.62%; in test [2], 7.61%.

Regarding `Cc1cnn(CC2CCCCN2Cc2nnc(C3CC3)n2C)c1` (centres undefined), the Percent Effect was -3.3% in test [1] and 1.19% in test [2].

As to `CC(C)(C(=O)NCC1CC1)c1ccccc1F`, the values for the Percent Effect in test [1] and in test [2] were -1.98% and -2.97%, respectively.

Turning to `O=C(c1cc(COc2ccc3c(c2)OCO3)[nH]n1)N1CCOCC1`, the Percent Effect in test [1] is -0.0228%; in test [2], -36.8%.

With `COCCO[C@H]1CCN(C(=O)c2ccc[nH]2)[C@H]1Cc1ccncc1`, the Percent Effect in test [1] is -0.0147%; in test [2], -2.78%.

In the case of `CCN1CCC(CNCc2cc(OC)ccc2OC)C1` (centres undefined), the values for the Percent Effect in test [1] and in test [2] were -3.93% and -21.3%, respectively.

Take `CCc1nc(C2CCCN2CC(=O)Nc2c(C)n[nH]c2C)no1` (centres undefined): the results for the Percent Effect in test [1] and in test [2] were -2.31% and 2.91%, respectively.

With `Cn1cc(CN2CCN(Cc3nccn3C)CC2)cn1`, the results for the Percent Effect in test [1] and in test [2] were -2.81% and -37.2%, respectively.

Consider `Cn1cccc1C(=O)N1CCn2cc(CNC(=O)CC3CC3)nc2C1`, for which the Percent Effect is -0.0735% in test [1] and -50.9% in test [2].

With `c1ccc2sc(CN3CCOC(Cn4cccn4)C3)nc2c1` (centres undefined), the Percent Effect was -0.285% in test [1] and 27.3% in test [2].

Turning to `COc1cccc(OCC2CCCN(C(C)=O)C2)c1` (centres undefined), the Percent Effect in test [1] is 3.99%; in test [2], -11%.

`COc1ccc(C(=O)N2CCCCC2Cn2cccn2)c(F)c1` (centres undefined): the Percent Effect in test [1] is 3.52%; in test [2], -7.04%.

`Cc1nc(C)n(CC2CCCN2Cc2nc3ccccc3nc2C)n1` (centres undefined): the figures for the Percent Effect in test [1] and in test [2] were -11.8% and -7.98%, respectively.

Turning to `CCc1ccc(CN(CCCn2ccnc2)Cc2ccc(C)s2)o1`, the Percent Effect was 2.1% in test [1] and -1.1% in test [2].

For `Cc1nc(N2CCN(C(=O)c3ccsc3)CC2)c2cnn(C)c2n1`, the Percent Effect is 5.51% in test [1] and 0.569% in test [2].

Consider `COCCN1CCC(CN(CC2CCCO2)C(=O)COC)CC1` (centres undefined), for which the Percent Effect in test [1] was -4.26%; in test [2], -0.207%.

For the compound `COCCN(C)C(=O)c1ccc(OC)cc1O`, the figures for the Percent Effect in test [1] and in test [2] were 0.638% and -28.1%, respectively.

As for `Cc1ccc(C(=O)NC2CCN(C(=O)Nc3ccccn3)CC2)o1`, the Percent Effect in test [1] came to 5.16%; in test [2] it was 25.6%.

Consider `CN(C)C(=O)COC[C@]12COC[C@H]1CN(Cc1ccoc1)C2`, for which the Percent Effect is -2.38% in test [1] and -7.04% in test [2].

Turning to `CSCC(C)(O)CNC(=O)c1ccc(Br)cc1C` (centres undefined), the Percent Effect in test [1] is -3.46%; in test [2] it was -16%.

Take `CC(C)N(C)S(=O)(=O)N(C)Cc1ccc2c(c1)OCO2`: the Percent Effect in test [1] was -7.16%; in test [2] it was -23.7%.
